Assay results as given in PubChem BioAssay (NCI).
About 83,000 compounds went through this panel and 20% of them were active in at least one assay; those are over-represented in the sample as a whole.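 Step 1: grow cells in 96-well plates. Step 2: add test compound at a single concentration. Step 3: incubate 48 h. Step 4: record percent growth.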 Calls of active or inactive are those of the source.

System: HL-60(TB) leukemia
Assay: NCI-60 one-dose screen, 48 h (100 = growth as untreated, 0 = no growth, -100 = all killed)
Settings: 10 µM unless noted
Description: Growth inhibition of the HL-60(TB) human tumor cell line is measured as a screen for anti-cancer activity. Cells are grown in 96 well plates and exposed to the test compound for 48 hours. Compounds are tested at a single concentration, which is 10^-5 M for most compounds. The reported endpoint is percent growth (GI% or GIPRCNT), where numbers from 0 - 100% represent growth inhibition, and numbers from -100% - 0 represent cell death. For example, a value of 40 represents 60% growth inhibition. A value of 0 means no net growth occurred over the course of the experiment. A value of -40 indicates 40% of cells at the beginning of the experiment died by the end of the experiment. A value of -100 means all cells are dead at the end of the experiment.
NCI-60 Human Tumor Cell Lines Screen was performed using the standard one-dose NCI protocol, which is described in more detail at https://dtp.cancer.gov/discovery_development/nci-60/default.htm.
Compounds with GIPRCNT values below 10 were considered active. Activity score was based on GIPRCNT using the following formula: […]
Score is 0 for GIPRCNT values of 100 or above, 50 for GIPRCNT values of 0, and 100 for GIPRCNT values of -100.

Row | Compound | growth
1 | Cc1cccc2cc(-c3cc(-c4ccccc4)nc(=S)[nH]3)c(Cl)nc12 | 58.9% (inactive)
2 | COc1ccc2nc(Nc3cccc(NC(=O)c4ccc(CN5CCCN(C)CC5)c(C(F)(F)F)c4)c3)ccc2c1 | -28% (active)
3 | Cc1ccc(C(=O)N/C(=C2/OCCN2C)[P+](c2ccccc2)(c2ccccc2)c2ccccc2)cc1 | 38.8% (inactive)
4 | COc1cc(C2CC(c3ccc(C)cc3)=Nc3c(N)nc(N)nc3N2)ccc1Oc1nc(Nc2ccc(F)cc2)nc(N(C)C)n1 (stereo not given) | 52% (inactive)
5 | COc1ccc(CN2[C@@H](C(=O)NCc3ccc(C(=O)NO)cc3)Cc3c([nH]c4ccccc34)[C@@H]2C)cc1 | -5.52% (active)
6 | Cc1ccc(-c2cc(-c3cc4ccccc4nc3Cl)[nH]c(=O)n2)cc1 | -32.7% (active)
7 | COc1ccc2oc3c4[nH]c5ccccc5c4c4c(c3c2c1)C(=O)N(C(=O)OC(C)(C)C)C4=O | -7.65% (active)
8 | CN1CCN(Cc2ccc(C(=O)Nc3cccc(Nc4ccc5cc(O)ccc5n4)c3)cc2C(F)(F)F)CC1 | -70.2% (active)
9 | C=C1CC[C@@H]2[C@]3(C)COC(c4cn[nH]c4-c4ccccc4)O[C@@H]3CC[C@@]2(C)[C@@H]1C/C=C1/C(=O)OCC1O (stereo not given in full) | 8.64% (active)
10 | COc1ccc(Cc2nn(CC(=O)N/N=C/c3ccc(F)cc3)c(=O)c3c(C)noc23)cc1 | 78.2% (inactive)
11 | C/C(=N\Nc1ccc(C(=O)O)cc1)c1cnn(-c2cc(=O)[nH]c3ccc(C)cc23)c1C | 101% (inactive)
12 | CN(C)c1nc(NCCNS(=O)(=O)c2ccc(C(=O)/C=C/c3ccc(Cl)cc3)cc2)nc(Nc2ccc(F)cc2)n1 | -42.7% (active)
13 | O=C(c1ccccc1)c1ccc2nc(-c3ccc(F)cc3)[nH]c2c1 | 36.1% (inactive)
14 | Cn1cc(-c2cc3nc(-c4cn(C)c5ncc(Br)cc45)cc(N)n3n2)c2cc(Cl)ccc21 | -62.4% (active)
15 | COc1ccc(-c2nc3ccc(-c4nnc(SCC(=O)Nc5ccc(/C(C)=N\O)cc5)o4)cc3[nH]2)cc1 | 77.6% (inactive)
16 | COc1ccc(-c2c(N)c(=O)n(C)c3ccccc23)cc1 | 79.3% (inactive)
17 | O=C1Nc2ccc(Cl)cc2/C1=C/c1cccc(OCc2ccccn2)c1 | -25% (active)
18 | CC1CCc2c(sc3nc(SCC(=O)c4cccc([N+](=O)[O-])c4)n(-c4ccccc4)c(=O)c23)C1 (stereo not given) | 87.1% (inactive)
19 | CCOC(=O)C(Cc1ccccc1)N1C(=O)/C(=C/N2N=C(c3ccc(OC)cc3)CC2c2ccc3ccccc3c2)SC1=S (stereo not given) | -18.4% (active)
20 | CCCn1c(NC(=O)c2cccc(C(N)=O)c2)nc2ccc(CN3CCCCC3)cc21 | 72.9% (inactive)

Row | Compound | growth
21 | S=C(Nc1ccc(OCc2nc3ccc(Cl)cc3[nH]2)cc1)NC1CCCCC1 | -37.1% (active)
22 | Cc1cccc(/C=C/c2ccc(NC(=S)NCCCCN(C)C)cc2)c1 | -37.7% (active)
23 | Cc1ccc(C(=O)Nc2cc(-c3ccccc3)cc(C(F)(F)F)c2)cc1C#Cc1cnc2cccnn12 | 38.1% (inactive)
24 | Cc1cc(=O)oc2cc(OCC(O)CNN3C(=O)c4cccc5c(N6CCN(C)CC6)ccc(c45)C3=O)ccc12 (stereo not given) | 113% (inactive)
25 | Cc1ccc(CNC(=O)Cc2ccc3c(c2)CN(C2CCC(=O)NC2=O)C3=O)cc1 (stereo not given) | -23.1% (active)
26 | COc1ccc(C2(SCCNCc3cc(N(C)C)ccn3)c3ccccc3C=Cc3ccccc32)cc1 | -21.8% (active)
27 | Cc1ccc([C@H]2C(C(=O)c3ccc(Cl)cc3)C3(N[C@@H]2c2ccccc2)C(=O)Nc2ccc(Cl)cc23)cc1 (stereo not given in full) | 34.1% (inactive)
28 | COc1ccccc1C(=O)NNC(=O)CSc1nc2c(c(=O)[nH]1)CCCC2 | 100% (inactive)
29 | CC[C@]12C=CCN3CC[C@@]4(c5ccc(OC)cc5N(C)[C@H]4[C@@](O)(C(=O)OC)[C@@H]1OC(=O)CCCC[P+](c1ccc(OC)cc1)(c1ccc(OC)cc1)c1ccc(OC)cc1)[C@@H]32 | -45.2% (active)
30 | CC(C)(C)C(=O)c1c2c(c3ccc4c5ccccc5ccc4n13)C(=O)c1ccccc1C2=O | 94.2% (inactive)
31 | CCOP(=O)(OCCCl)c1nc(-c2ccc(C)cc2)oc1NCc1ccccc1 (stereo not given) | 71.9% (inactive)
32 | O=[N+]([O-])c1ccc(-c2nc(-c3ccccc3)c(-c3ccccc3)n2-c2ccc(S(=O)(=O)Nc3ncccn3)cc2)cc1 | 38.2% (inactive)
33 | COc1cc(-c2nc3ccc(C)cc3[nH]2)ccc1OCc1nnc(-c2ccc(Br)cc2)o1 | -34.8% (active)
34 | Cc1ccc(S(=O)(=O)c2nc(S(=O)(=O)c3ccc(C)cc3)c(N3CCN(C)CC3)s2)cc1 | 17.8% (inactive)
35 | CN(C(=O)c1ccc(C(C)(C)C)cc1)c1sc2c(c1C#N)CCC(=O)C2 | 52.4% (inactive)
36 | O=c1[nH]n(C(=S)N/N=C/c2ccccc2Cl)c(=O)c2ccccc12 | -6.48% (active)
37 | Cn1cc(-c2nc(N)nnc2-c2c[nH]c3ccc(Br)cc23)c2cc(Br)cnc21 | -35.8% (active)
38 | O=C1Nc2cc(-c3ccc(NS(=O)(=O)c4ccc([N+](=O)[O-])cc4)cc3)ccc2/C1=C/c1ccc[nH]1 | 13.7% (inactive)
39 | Cn1cc(-c2cc(N)n3nc(-c4c[nH]c5ccccc45)cc3n2)c2cc(Br)ccc21 | -18.3% (active)
40 | COc1cc2c(c(OC)c1OC)C(=O)CC(c1cccc(NC(=O)[C@@H](N)CC(C)C)c1)O2 (stereo not given in full) | 96.6% (inactive)
